# Results filed as inconclusive are left out. A call without a number means that no potency is given here. The source made the active and inactive calls. The call rests on the fitted dose curve; in most records, active means well fitted inhibition curve with a large enough effect; inconclusive means small, poorly fitted or top-dose-only effect; inactive means no such curve, though single readings can be large or run the other way.
# Molecular target: Papain (Carica papaya) (UniProt P00784)
# Assay: Primary qHTS assay for inhibitors of the protease papain (AID 1645873);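 further: papain turnover of Z-FR-AMC read as the AMC fluorescence gain over 10 min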
# Conditions: papain Z-FR-AMC cleavage, AMC fluorescence; series mostly up to 49.8 µM
# Potency means the concentration at half of the fitted maximal effect.
# Papain (Carica papaya), sequence (P00784 whole entry, looked up): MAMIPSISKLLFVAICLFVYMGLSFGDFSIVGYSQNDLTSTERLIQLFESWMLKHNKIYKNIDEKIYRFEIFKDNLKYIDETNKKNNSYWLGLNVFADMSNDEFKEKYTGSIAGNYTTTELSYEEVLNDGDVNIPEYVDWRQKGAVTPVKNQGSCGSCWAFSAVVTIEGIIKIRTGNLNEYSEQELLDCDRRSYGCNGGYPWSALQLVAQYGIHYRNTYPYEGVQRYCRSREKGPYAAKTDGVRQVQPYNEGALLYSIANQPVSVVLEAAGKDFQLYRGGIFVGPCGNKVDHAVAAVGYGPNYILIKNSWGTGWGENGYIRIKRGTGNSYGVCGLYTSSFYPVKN
row,Compound,Potency
1,CN1C2CCC1CC(OC(=O)c1c[nH]c3ccccc13)C2 (stereo not given),inactive
2,N[C@H](CO)C(=O)O,inactive
3,CC(C)COC(=O)OCN1C(=O)CN(CCN2CC(=O)N(COC(=O)OCC(C)C)C(=O)C2)CC1=O,inactive
4,COc1cc(NS(C)(=O)=O)ccc1Nc1c2ccccc2nc2ccccc12,22.4 µM (active)
5,Nc1cc(Cl)c(NC2=NCCN2)c(Cl)c1,inactive
6,Oc1ccc(O)cc1,inactive
7,CC1(C)CCC(NC(=O)[C@@H](N)CCC(=O)O)CC1,inactive
8,CCC(NC(C)C)C(O)c1ccc(O)c(O)c1 (stereo not given),inactive
9,C1CCc2nnnn2CC1,inactive
10,COC(=O)[C@H]1[C@H]2C[C@H]3c4[nH]c5ccccc5c4CCN3C[C@H]2CC[C@@H]1O,inactive
11,C[C@@H]1C(=O)NC2=Nc3cccc(Cl)c3CN21,inactive
12,C[N+]1(CCCCC[N+]2(C)CCCC2)CCCC1,inactive
13,CC(CCc1ccccc1)NCC(O)c1ccc(O)c(C(N)=O)c1 (stereo not given),inactive
14,CCCC1O[C@@H]2C[C@H]3[C@@H]4CCC5=CC(=O)C=C[C@]5(C)[C@H]4[C@@H](O)C[C@]3(C)[C@]2(C(=O)CO)O1 (stereo not given in full),inactive
15,CCCn1c(=O)[nH]c(=O)c2[nH]cnc21,inactive
16,N[C@@H](Cc1cnc[nH]1)C(=O)O,inactive
17,CNCCC=C1c2ccccc2CCc2ccccc21,inactive
18,O=C1CCC(c2ccc(-n3ccnc3)cc2)=NN1,inactive
19,CC[C@H](C)C(=O)O[C@H]1CCC=C2C=C[C@H](C)[C@H](CC[C@@H]3C[C@@H](O)CC(=O)O3)[C@H]21,inactive
20,C[C@]12CC[C@@H]3c4ccc(O)cc4CC[C@H]3[C@@H]1CC[C@@H]2O,inactive
